According to PubChem BioAssay (Tox21):
Inconclusive results are not listed. A call without a number means that no potency is given here. A number with no mark means an inactive call. Calls of active or inactive are those of the source. Calls follow the shape of the full dose curve.

Test: p53 small molecule agonists, cell-based qHTS assay with rat liver microsomes (AID 1963578)
In short: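 With rat liver microsomes and NADPH present (0.5 mg/mL final each), p53RE-bla cells are treated with compound for 16 h at 37 C. LiveBLAzer detection mixture is then applied for 2 h at room temperature in the dark.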

Compound | Potency | activation
Oc1cccc(Cl)c1 | inactive | –
Nc1n[nH]c(N)n1 | inactive | –
Cc1ccc(-c2c(Cl)nc(C#N)n2S(=O)(=O)N(C)C)cc1 | inactive | –
C[N+](C)(C)CCOC(=O)C(O)(c1ccccc1)c1ccccc1 | inactive | –
CCCCP(CCCC)CCCC | inactive | –
CNC(C)Cc1ccc2c(c1)OCO2 (stereo unspecified) | inactive | –
CCO/N=C(\CC)C1=C(O)CC(c2c(C)cc(C)cc2C)CC1=O (stereo unspecified) | inactive | –
CN(C)c1ccc(N=Nc2ccccc2)cc1 | inactive | –
Nc1c(Cl)c(F)nc(OCC(=O)O)c1Cl | inactive | –
CCCCCCCCCCCCN=C(N)N | – | 0.708% [at 2.33 µM]
N#CCCSCCC#N | inactive | –
NC(=O)c1ccc(N)nc1 | inactive | –
CC1(c2ccc(Oc3ccccc3)cc2)OC(=O)N(Nc2ccccc2)C1=O (stereo unspecified) | inactive | –
C[C@H]1CNCCc2ccc(Cl)cc21 | inactive | –
CC(C)(C#N)C(C)(C)C#N | inactive | –
COc1ccc2c(c1OC)C(=O)O[C@H]2[C@@H]1c2cc3c(cc2CCN1C)OCO3 | inactive | –
CC(=O)[O][Pb]([c]1ccccc1)([c]1ccccc1)[c]1ccccc1 | inactive | –
CN1C(=O)CN=C(c2ccccc2)c2cc([N+](=O)[O-])ccc21 | inactive | –
CC(N)=S | inactive | –
Cc1cc(Cl)ccc1O[C@H](C)C(=O)O | inactive | –
Cc1c([N+](=O)[O-])c(C)c([N+](=O)[O-])c(C(C)(C)C)c1[N+](=O)[O-] | inactive | –
N#Cc1cc(I)c(O)c(I)c1 | inactive | –
O=C(O)c1cc[c]([Hg][Cl])cc1 | inactive | –

Compound | Potency | activation
Cl/C=C\Cl | inactive | –
O=C(O)C(F)(F)C(F)(F)C(F)(F)C(F)(F)C(F)(F)C(F)(F)C(F)(F)C(F)(F)C(F)(F)F | inactive | –
[Hg+2].[I-].[I-] | inactive | –
CC[N+]1(C)CCCC(OC(=O)C(O)(c2ccccc2)c2ccccc2)C1 (stereo unspecified) | inactive | –
CCN(C(C)=O)c1cccc(-c2ccnc3c(C#N)cnn23)c1 | inactive | –
C=CC(=O)OCCN(C)C | inactive | –
CCc1cc(OC)c(C[C@H](C)N)cc1OC | inactive | –
CC(C)(c1ccc(O)c(-c2ccccc2)c1)c1ccc(O)c(-c2ccccc2)c1 | inactive | –
O=C(NC(=O)c1c(F)cccc1F)Nc1cc(Cl)c(Oc2ncc(C(F)(F)F)cc2Cl)c(Cl)c1 | inactive | –
O=C(O)C(F)(F)C(F)(F)C(F)(F)C(F)(F)C(F)(F)F | inactive | –
CC(C1CC1)C(O)(Cn1cncn1)c1ccc(Cl)cc1 (stereo unspecified) | inactive | –
Cc1ccc2c(c1)C1CN(C)CCC1N2 (stereo unspecified) | – | -0.463% [at 13.6 µM]
CCOc1ccc(C(C)(C)COCc2cccc(Oc3ccccc3)c2)cc1 | inactive | –
CC(Cl)(Cl)Cl | inactive | –
O=C1C(Cl)C(CCl)CN1c1cccc(C(F)(F)F)c1 (stereo unspecified) | inactive | –
COC(=O)C1(O)c2ccccc2-c2ccccc21 | inactive | –
CCC(C(N)=O)N1CCCC1=O (stereo unspecified) | inactive | –
CCC(COC(=O)c1cc(OC)c(OC)c(OC)c1)(c1ccccc1)N(C)C (stereo unspecified) | inactive | –
O=C(O)CC(Cl)C(=O)O (stereo unspecified) | inactive | –
C=CC(=O)N(C)C | inactive | –
CC(C(O)c1ccccc1)N(C)C/C=C/c1ccccc1 (stereo unspecified) | inactive | –
COC(=O)c1ccccc1S(=O)(=O)NC(=O)Nc1nc(C)nc(OC)n1 | inactive | –
C[C@]12Cc3nonc3C[C@@H]1CC[C@@H]1[C@@H]2CC[C@@]2(C)[C@H]1CC[C@]2(C)O | inactive | –
